From PubChem BioAssay AID1851 (National Center for Advancing Translational Sciences (NCATS), 2009) come the findings set out here.

What is called AC50 is the midpoint of the concentration-response curve, whichever way the signal moves.

SMILES strings stand for the structures. “And” between values parts separate entries of the source, which are not always exact repeats. Equal entries are not always repeated. Out of some 16,000 compounds screened, about 5,700 (36%) were called active. Roughly 24% stayed inconclusive and do not appear here. Some of the results follow. Values without a mark were called inactive. Calls come from the whole dose curve; as a rule, active = well fitted curve in the direction sought with a large enough effect; inconclusive = small, poorly fitted or top-dose-only effect, or effect the other way; inactive = no such curve, though single readings can be large or run the other way.
% is set by controls: 0 for no effect and ±100 for the full control effect.

In this experiment the target is Cytochrome P450 1A2 (Homo sapiens) (UniProt P05177). The experiment is described as follows: Cytochrome panel assay with activity outcomes. The settings on record: recombinant CYP, pro-luciferin dealkylation, luminescence, p450-cyp1a2; series mostly up to 57.1 µM; activity, negative = inhibition: at the top concentration.
Chain of Cytochrome P450 1A2 (Homo sapiens) (P05177 whole entry, looked up): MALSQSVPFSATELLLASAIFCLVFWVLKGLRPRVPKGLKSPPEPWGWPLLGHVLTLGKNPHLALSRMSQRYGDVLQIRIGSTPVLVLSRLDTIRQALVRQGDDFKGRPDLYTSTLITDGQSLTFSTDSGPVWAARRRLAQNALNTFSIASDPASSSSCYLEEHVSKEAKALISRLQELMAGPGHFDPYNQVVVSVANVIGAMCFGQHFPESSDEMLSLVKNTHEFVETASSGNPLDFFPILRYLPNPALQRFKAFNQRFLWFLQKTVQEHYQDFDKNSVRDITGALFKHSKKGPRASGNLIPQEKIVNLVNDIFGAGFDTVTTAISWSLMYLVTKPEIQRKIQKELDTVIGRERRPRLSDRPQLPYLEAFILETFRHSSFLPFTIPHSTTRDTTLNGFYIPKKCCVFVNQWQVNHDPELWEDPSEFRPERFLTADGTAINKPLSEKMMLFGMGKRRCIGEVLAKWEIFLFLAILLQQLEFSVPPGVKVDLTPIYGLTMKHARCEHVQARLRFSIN
For the compound `O=C1Oc2ccccc2C2(O)C3CCCCCC3C12` (stereo not given), the “activity, negative = inhibition” value was -3.13%.
For `COC(=O)[C@@H]1C[C@H]1[C@@H](NC(=O)c1cc(C)nn1C)c1ccccc1`, the half-maximal activity concentration (AC50) was 15.8 µM (active).
Turning to `Cc1cc(N2CCOCC2)ncc1[N+](=O)[O-]`, the concentration at half-maximal activity (AC50) was 10 µM (active).
With `Cc1ccc(C(=O)NNC(=S)NC(=O)c2ccc(Cl)cc2)cc1`, the “activity, negative = inhibition” value was -10.7%.
For `CCSc1nnc(NC(=O)C(C(F)(F)F)C(F)(F)F)s1`, the AC50 was 15.8 µM (active).
With `NC(=O)[C@H]1CC2(CC(c3cccc(NC(=O)c4ccccc4)c3)=NO2)CN1C(=O)[C@H]1CCC(=O)N1` (stereo not given in full), the “activity, negative = inhibition” value is -9.8%.
Consider `COCCn1c(=O)c(-c2cccs2)nc2cnc(N3CCN(C)CC3)nc21`, for which the half-maximal activity concentration (AC50) is 15.8 µM (active).
As for `O=C(O)CNCCc1ccccc1`, the “activity, negative = inhibition” value is -1.5% [at 11.4 µM].
Turning to `CCOC(=O)c1c(-c2ccccc2)nc2ccc(Cl)cn12`, the half-maximal activity concentration (AC50) is 2.51 µM (active).
With `CCCCN1C(=O)C(NC(=O)CC(C)C)(C(F)(F)F)C2=C1CC(C)(C)CC2=O` (stereo not given), the “activity, negative = inhibition” value is 2.04%.
As to `CCCCN1CCC(COC(=O)c2cc(Cl)c(N)c3c2OCCO3)CC1`, the concentration at half-maximal activity (AC50) was 12.6 µM (active).
Same read-out and setting: the same measure for `C[C@@H](C(=O)Nc1ccc2ccccc2c1)[C@@H]1C[C@@]1(C)[C@@H](NC(=O)c1ccncc1Cl)c1ccccc1`: 25.1 µM (active).
In the case of `CC1(C)C2([N+](=O)[O-])CN3CC1([N+](=O)[O-])CN(C2)C31CCCC1`, the “activity, negative = inhibition” value is 5.96%.
Regarding `C[C@@H](c1ccccc1)N1C(=O)[C@H]2[C@@H]3[C@H](O)[C@H](O)CC(=O)[C@H]3CC[C@H]2C1=O`, the activity, negative = inhibition is 6.67% [at 11.4 µM] and -2.18% [at 11.4 µM].
For the compound `CCOc1ccc(-n2c(=O)[nH]cc(C(=O)N3CCCc4ccccc43)c2=O)cc1`, the “activity, negative = inhibition” value was -5.33%.
In the case of `C[C@@H](c1ccccc1)N1C(=O)[C@H]2[C@H]3[C@H](O)[C@H](O)C/C(=N/OC[C@@H](O)COCc4ccco4)[C@H]3CC[C@@H]2C1=O`, the activity, negative = inhibition was -3.98% [at 11.4 µM].
As for `CSc1nnnc2ccccc12`, the concentration at half-maximal activity (AC50) is 3.16 µM (active).
Consider `O=C1O/C(=C\Br)CC[C@@H]1c1cccc2ccccc12`, for which the “activity, negative = inhibition” value was 1.77%.
Turning to `COc1ccc(CC(=S)N2CCOCC2)cc1OC`, the “activity, negative = inhibition” value was 0.556%.
For the compound `C[C@@H]1C(=O)N(C)C(=O)c2nc[nH]c21`, the “activity, negative = inhibition” value was -19.5%.
As to `O=[N+]([O-])c1nccn1C[C@H](O)CN1CCCCC1`, the activity, negative = inhibition was 4.83% [at 11.4 µM].
As for `COCC(=O)N(C)c1nnc(-c2ccc([N+](=O)[O-])cc2)s1`, the AC50 was 3.16 µM (active).
Take `CCN=C(Nc1ccc(Cl)cc1)c1cccnc1`: the “activity, negative = inhibition” value is -22%.
Same read-out and setting: then `CC(C)Oc1ccc(/C(O)=C2/C(=O)C(=O)N(Cc3cccnc3)C2c2ccco2)cc1` (stereo not given), with -5.23%; and `Nc1nccc(Nc2ccc(S(N)(=O)=O)cc2)n1`, with -8.04% [at 11.4 µM].
Same read-out and setting: the same measure for `CC(=O)c1c(C(C)=O)c(C)n(NC(=O)c2ccccc2Cl)c1C`: -23.6%.
As for `CC1(C)CC(=O)C2=C(C1)N(c1ccc(F)cc1)C(N)=C(C#N)C2c1cccs1` (stereo not given), the “activity, negative = inhibition” value is 8.01%.
Same read-out and setting: the same measure for `CO[C@H]1COC(=O)C/C=C\[C@@H](C)COC(=O)[C@@H](C)NC(=O)C/C=C\[C@@H]1C`: -10.1% [at 11.4 µM].
In the case of `COc1cccc(CN2C(=O)N(C(C)C)C(N(O)C(=O)NC(C)C)C2(C)C)c1OC` (stereo not given), the “activity, negative = inhibition” value is 0.393%.
As for `CNC(=O)[C@@H]1O[C@@H](n2cnc3c(N)ncnc32)[C@@H](O)[C@H]1O`, the “activity, negative = inhibition” value is -9.49%.
Still for that read-out and setting: the same measure for `CCOc1cccc(/C(O)=C2/C(=O)C(=O)N(Cc3cccnc3)C2c2ccco2)c1` (stereo not given): -3.35%.
With `CCc1ccccc1NC(=O)CSc1nc(-c2ccccc2)nn1C(=O)c1cccc([N+](=O)[O-])c1`, the AC50 was 3.16 µM (active).
As to `Cc1oc(-c2cccc(Cl)c2)[n+]([O-])c1C`, the concentration at half-maximal activity (AC50) is 4.47 µM (active).
For `O=C(Nc1c(C(=O)N2CCCCC2)cnn1-c1ccccc1)c1ccco1`, the “activity, negative = inhibition” value was -12.5%.
With `CN(C)Cc1ccccc1-c1nc(N2CCOCC2)c2ccccc2n1`, the AC50 was 20 µM (active).
In the case of `COC(=O)C1CCN(c2cc(=O)n(C3CCCCC3)c(=O)[nH]2)CC1`, the “activity, negative = inhibition” value is -5.49%.
For `O=C(CSc1nnc2c3ccccc3c3ccccc3c2n1)Nc1ccccc1`, the AC50 is 1.12 µM (active).
Take `COc1ccc(O[C@H]2C=C[C@@H](c3ccccc3)O[C@H]2COC(=O)CC/C(C)=N\O[C@@H](C)CN2CCCc3nc(C)c(C)cc32)cc1`: the activity, negative = inhibition is 2.58% [at 11.4 µM].
`Cc1nc2cncnc2n(C2CC2)c1=O`: the concentration at half-maximal activity (AC50) is 15.8 µM (active).
The same measure, in the same setting: the same measure for `COc1cc(OC)c2cc(-c3ccncc3)cnc2c1`: 0.2 µM (active); for `CCOC(=O)COc1ccc(/C=C/[N+](=O)[O-])c(OCC(=O)OCC)c1`: 3.16 µM (active).
Take `COc1cc2ccccc2cc1C(=O)Nc1ccc(S(=O)(=O)Nc2cc(C)on2)cc1`: the AC50 is 25.1 µM (active).
Consider `COc1ccc(-n2c(CNc3ccc(C)cc3)nnc2SCC(=O)Nc2nc(-c3ccccc3)cs2)cc1`, for which the “activity, negative = inhibition” value was -23.7%.
As to `Nc1ccc(S(=O)(=O)Nc2nccs2)cc1`, the activity, negative = inhibition was -1.59% [at 25.6 µM].
With `COc1cccc(/C=N/NC(=O)C(=O)NCc2cccnc2)c1`, the “activity, negative = inhibition” value was -12.7%.
